We go through seven compounds from PubChem BioAssay (NCATS).

Where “and” joins values, the source holds several entries; their conditions need not be identical. Equal entries are not always repeated. Inconclusive results are not listed. A structure can be active in one record and inactive in another. Calls of active or inactive are those of the source. The call rests on the fitted dose curve; in most records, active means well fitted curve in the direction sought with a large enough effect; inconclusive means small, poorly fitted or top-dose-only effect, or another doubt; inactive means no such curve, though single readings can be large; an effect the other way counts as inactive or inconclusive.

The test system of assay [1] is MCC-26. Put plainly: qHTS assay to identify novel small-molecules to repurpose for Merkel cell carcinoma treatment (AID 1296009). Further: nearly all actives have a fitted effect of over 60% in size. Further: potency means the concentration at half of the fitted maximal effect. The settings on record: MCC and control cell lines, CellTiter-Glo viability, 72 h; series mostly up to 46 µM. In a few lines:
(§1)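 CellTiter-Glo luminescence after 72 hr compound exposure at 37 degree celsius gave cell viability. Libraries NPC and MIPE were run as 8- and 11-point dose responses; RLUs normalized to DMSO (negative) and no-cell (cytotoxicity) controls.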
A general note: qHTS replaces the single test concentration by a dilution series.

Assay [2] deals with MKL-1. The description is as above. The settings on record: MCC and control cell lines, CellTiter-Glo viability, 72 h; series mostly up to 46 µM. In a few lines:
as §1
On the technique in general: In ATP-based viability assays light output follows the ATP content of the culture.

Assay [3] has as its system MKL-2. The description is as above. As to conditions: MCC and control cell lines, CellTiter-Glo viability, 72 h; series mostly up to 46 µM. In a few lines: as §1
The subject of assay [4] is NIH3T3. The assay is described as above. As to conditions: MCC and control cell lines, CellTiter-Glo viability, 72 h; at 44.8 µM (top of the series) unless noted. In outline: as §1
The test system of assay [5] is UISO. The assay is described as above. As to conditions: MCC and control cell lines, CellTiter-Glo viability, 72 h; series mostly up to 46 µM. In outline: as §1
The subject of assay [6] is WaGa. The assay is described as above. The settings on record: MCC and control cell lines, CellTiter-Glo viability, 72 h; series mostly up to 46 µM. In outline: as §1
The test system of assay [7] is C33A. Put plainly: Primary qHTS to identify gynecologic anti-cancer compounds using libraries of approved drugs and bioactive compounds (AID 1345084). Further: nearly all actives have a fitted effect of over 55% in size. As to conditions: Gynecologic cancer cell panel viability, ATPlite luminescence, 48 h; series mostly up to 57.5 µM. In outline:
(§2)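 In this quantitative HTS, cell killing is estimated from loss of ATP-dependent luciferase light. Cells see five compound concentrations over a 48 h exposure.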

Assay [8] deals with CAOV3. Described as above. The settings on record: Gynecologic cancer cell panel viability, ATPlite luminescence, 48 h; series mostly up to 57.5 µM. In a few lines: as §2
The test system of assay [9] is CASKI. The description is as above. As to conditions: Gynecologic cancer cell panel viability, ATPlite luminescence, 48 h; series mostly up to 57.5 µM. In outline:
as §2

For assay [10], the system named is Es-2. The assay is described as above. As to conditions: Gynecologic cancer cell panel viability, ATPlite luminescence, 48 h; series mostly up to 57.5 µM. In a few lines:
as §2

Assay [11] relates to HeLa. The assay is described as above. As to conditions: Gynecologic cancer cell panel viability, ATPlite luminescence, 48 h; series mostly up to 57.5 µM. In outline:
as §2

In assay [12] the test system is Hek293T. Described as above. The settings on record: Gynecologic cancer cell panel viability, ATPlite luminescence, 48 h, control line for the selectivity index; series mostly up to 57.5 µM. In a few lines:
as §2

Assay [13] deals with JEG-3. Described as above. The settings on record: Gynecologic cancer cell panel viability, ATPlite luminescence, 48 h; series mostly up to 57.5 µM. In outline:
as §2

The test system of assay [14] is OV90. The description is as above. The settings on record: Gynecologic cancer cell panel viability, ATPlite luminescence, 48 h; series mostly up to 57.5 µM. In a few lines:
as §2

For assay [15], the system named is PA-1. Described as above. As to conditions: Gynecologic cancer cell panel viability, ATPlite luminescence, 48 h; series mostly up to 57.5 µM. In outline:
as §2

In assay [16] the test system is SKOV3. Described as above. The settings on record: Gynecologic cancer cell panel viability, ATPlite luminescence, 48 h; series mostly up to 57.5 µM. In a few lines: as §2
Assay [17] relates to Tov-21-G. The assay is described as above. As to conditions: Gynecologic cancer cell panel viability, ATPlite luminescence, 48 h; series mostly up to 57.5 µM. In a few lines: as §2
Assay [18] concerns Tov112D. The description is as above. The settings on record: Gynecologic cancer cell panel viability, ATPlite luminescence, 48 h; series mostly up to 57.5 µM. In outline:
as §2

A short description of assay [19]: Drug repurposing screens with cells derived from glioblastoma tumor samples (AID 1345199). Further: nearly all actives have a fitted effect of over 40% in size. Further: potency means the concentration at half of the fitted maximal effect. As to conditions: GBM patient neurospheres viability, ATP luminescence, 48 h. In outline:
(§3)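 Primary testing used CD133+ neurospheres from four GBM patients, seven concentrations, 48 h exposure and ATP-based viability; confirmation added three slower-growing patient lines.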

Assay [20] deals with astro. Described as above. The settings on record: viability, ATP luminescence, 48 h; series mostly up to 45.9 µM. In outline: as §3
Setting [21] is: at 45.9 µM (top of the series), tumour line B.
The mark [22] stands for this setting: at 46.1 µM (top of the series), tumour line C.
[23] abbreviates: at 45.9 µM (top of the series), tumour line D.
Where [24] appears, read: at 46 µM (top of the series), tumour line A.
On the % scale 0 is the no-effect control and ±100 the full control effect.

On to `OC(CCN1CCCCC1)(c1ccccc1)C1CC2C=CC1C2` (configuration not stated), for which the Potency result in assay [1], in assay [2], in assay [3], in assay [5], in assay [6] and in [7] was “inactive” throughout. Further, the Potency entry in [8], in assay [9], in assay [10], in assay [11], in [12] and in assay [13] was “inactive” each time. Also, the Potency result in assay [14], in assay [15], in [16], in assay [17], in [18] and in assay [20] was “inactive” in each case. For the same compound, the compound was called inactive in assay [4]. Also, the activity, negative = cell killing in [19] (setting [21]) is -6.31% (inactive) and -18.3% (inactive); in assay [19] (setting [22]), -5.16% (inactive).

As to `N=c1nc(N2CCCCC2)cc(N)n1O`, the Potency result in assay [1], in [2], in [3], in [5], in [6] and in assay [7] was “inactive” each time. Also, the Potency result in assay [8], in assay [10], in assay [11], in assay [12], in assay [13] and in assay [14] was “inactive” in each case. Moreover, the Potency entry in [15], in assay [16], in [17], in assay [18] and in [20] was “inactive” throughout. Also, in assay [4], the compound was classed as inactive. Further, the activity, negative = cell killing in assay [19] (setting [21]) was -6.91% (inactive); in assay [19] (setting [23]), -11% (inactive); in assay [19] (setting [24]), -16.6% (inactive).

With `O=C1CCCC2=C1C(c1[nH]ncc1Cl)N=C(Nc1nc3ccccc3o1)N2` (configuration not stated), the Potency result in assay [1], in [2], in assay [3], in assay [5], in assay [6] and in [7] was “inactive” in each case. In addition, the Potency result in [8], in [9], in assay [10], in [11], in [12] and in assay [13] was “inactive” throughout. Also, the Potency entry in assay [14], in assay [15], in assay [16], in [17] and in assay [18] was “inactive” each time. The outcome in [4] was inactive.

Consider `CC(C)NCC(O)COc1ccc(COCCOC(C)C)cc1` (configuration not stated), for which the Potency entry in assay [1], in [2], in assay [3], in [5], in assay [6] and in assay [7] was “inactive” throughout. The Potency result in assay [8], in [9], in assay [10], in [11], in assay [12] and in [13] was “inactive” throughout. Further, the Potency result in [14], in [15], in [16], in assay [17], in assay [18] and in [20] was “inactive” in each case. In addition, the outcome in assay [4] was inactive. In addition, the activity, negative = cell killing in [19] (setting [21]) was -9.69% (inactive) and -16.2% (inactive); in assay [19] (setting [23]), 1.75% (inactive) and -24.1% (inactive); in [19] (setting [22]), -2.09% (inactive) and 0.649% (inactive). Also, in [19] (tumour line A), the Potency is 11.2 µM (active).

For `COc1ccc([C@@H]2CC(=O)c3c(O)cc(O[C@@H]4O[C@H](CO[C@@H]5O[C@@H](C)[C@H](O)[C@@H](O)[C@@H]5O)[C@@H](O)[C@H](O)[C@@H]4O)cc3O2)cc1O`, the Potency result in assay [1], in [2], in assay [3], in assay [5] and in [6] was “inactive” in each case. Also, the outcome in assay [4] was inactive.

For the compound `CC(C=CC1=C(C)CCCC1(C)C)=CC=CC(C)=CC(=O)O`, the Potency result in [1], in [2], in assay [3], in [5] and in [6] was “inactive” each time. Further, the outcome in assay [4] was inactive.

On to `NC(N)=NC(=O)c1nc(Cl)c(N)nc1N`, for which the Potency result in assay [1], in [2], in assay [3], in assay [5], in assay [7] and in assay [8] was “inactive” in each case. The Potency result in assay [9], in [10], in assay [11], in assay [12], in [13] and in assay [14] was “inactive” each time. The Potency entry in assay [15], in assay [16], in assay [17], in [18] and in assay [20] was “inactive” throughout. In addition, the compound was classed as inactive in assay [4]. For the same compound, the Potency result in assay [6] is “inactive and 29.9 µM (active)”. For the same compound, the activity, negative = cell killing is -15.1% (inactive) in [19] (setting [23]), 18.9% (inactive) in [19] (setting [24]) and -11.2% (inactive) in assay [19] (setting [22]).
